Records with an inconclusive call do not appear. Where a call stands in place of a potency, no number is given. Activity calls are given as the source filed them. The call rests on the fitted dose curve; in most records, active means well fitted inhibition curve with a large enough effect; inconclusive means small, poorly fitted or top-dose-only effect; inactive means flat fitted curve, though single readings scatter.
Key:
Assay in all cases: qHTS profiling for inhibitors of Plasmodium falciparum proliferation (AID 504749); further: nearly all actives have a fitted effect of over 60% in size
Conditions in all cases: P. falciparum in erythrocytes, SYBR Green DNA, 72 h; series mostly up to 28.7 µM
CP203 = tested on: CP203
How it was run: (§1)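 Three-day growth assay of blood-stage parasites in erythrocytes (0.3% parasitemia, 2.5% hematocrit) at 37 C, 5% CO2, quantified by SYBR Green DNA staining after overnight detergent lysis.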

CP215 = tested on: CP215
How it was run: as §1

CP217 = tested on: CP217
How it was run: as §1

CP237 = tested on: CP237
How it was run: as §1

CP238 = tested on: CP238
How it was run: as §1

CP247 = tested on: CP247
How it was run: as §1

CP250 = tested on: CP250
How it was run: as §1

CP252 = tested on: CP252
How it was run: as §1

CP256 = tested on: CP256
How it was run: as §1

CP211 = tested on: CP211
How it was run: as §1
Potency means the concentration at half of the fitted maximal effect.

Compound: COc1cccc2c1C(=O)c1c(O)c3c(c(O)c1C2=O)C[C@@](O)(C(=O)CO)C[C@@H]3O[C@H]1C[C@H](N)[C@H](OC2CCCCO2)[C@H](C)O1 (stereo partly specified)
- Potency (CP203): 4.78 µM (active)
- Potency (CP215): 6.75 µM (active)
- Potency (CP217): 4.47 µM (active)
- Potency (CP237): 2240 nM (active)
- Potency (CP238): 5.01 µM (active)
- Potency (CP247): 3550 nM (active)
- Potency (CP250): 2.51 µM (active)
- Potency (CP252): 11200 nM (active)
- Potency (CP256): 8.91 µM (active)

Compound: COc1ccc2c(c1OC)C(=O)OC2[C@H]1c2c(cc3c(c2OC)OCO3)CCN1C (stereo partly specified)
- Potency (CP203): inactive
- Potency (CP211): inactive
- Potency (CP215): inactive
- Potency (CP217): inactive
- Potency (CP237): inactive
- Potency (CP238): inactive
- Potency (CP247): inactive
- Potency (CP250): inactive
- Potency (CP252): inactive
- Potency (CP256): inactive

Compound: CCCCCCCCCCCC(CC1OC(=O)C1CCCCCC)OC(=O)C(CC(C)C)NC=O (stereo unspecified)
- Potency (CP217): 2.24 µM (active)
- Potency (CP237): 794 nM (active)
- Potency (CP238): 0.708 µM (active)
- Potency (CP247): 398 nM (active)
- Potency (CP250): 0.447 µM (active)
- Potency (CP252): 794 nM (active)
- Potency (CP256): 0.708 µM (active)

Compound: COc1ccc([C@@H]2CNC(=O)C2)cc1OC1CCCC1
- Potency (CP203): inactive
- Potency (CP211): inactive
- Potency (CP215): inactive
- Potency (CP217): inactive
- Potency (CP237): inactive
- Potency (CP238): inactive
- Potency (CP247): inactive
- Potency (CP250): inactive
- Potency (CP252): inactive
- Potency (CP256): inactive

Compound: Nc1nc2c(c(=O)[nH]1)N(C=O)[C@H](CNc1ccc(C(=O)N[C@@H](CCC(=O)O)C(=O)O)cc1)CN2
- Potency (CP203): inactive
- Potency (CP211): inactive
- Potency (CP215): inactive
- Potency (CP217): inactive
- Potency (CP237): inactive
- Potency (CP238): inactive
- Potency (CP247): inactive
- Potency (CP250): inactive
- Potency (CP252): inactive
- Potency (CP256): inactive

Compound: OCC(O)C(O)C(O)CO (stereo unspecified)
- Potency (CP203): inactive
- Potency (CP211): inactive
- Potency (CP215): inactive
- Potency (CP217): inactive
- Potency (CP237): inactive
- Potency (CP238): inactive
- Potency (CP247): inactive
- Potency (CP250): inactive
- Potency (CP252): inactive
- Potency (CP256): inactive

Compound: CCC(C(=O)O)C1CCC(C)C(C(C)C(O)C(C)C(=O)C(CC)C2OC3(C=CC(O)[C@@]4(CC[C@](C)(C5CC[C@@](O)(CC)C(C)O5)O4)O3)C(C)CC2C)O1 (stereo partly specified)
- Potency (CP203): 0.269 µM (active)
- Potency (CP211): 536 nM (active)
- Potency (CP215): 0.675 µM (active)
- Potency (CP217): 1.12 µM (active)
- Potency (CP237): 447 nM (active)
- Potency (CP238): 1.12 µM (active)
- Potency (CP247): 891 nM (active)
- Potency (CP250): 1.12 µM (active)
- Potency (CP252): 891 nM (active)
- Potency (CP256): 2 µM (active)
